# Hits are enriched below; roughly 22% of the tested compounds scored in any of these assays.
# CHX counter: affects cycloheximide protein synthesis inhibition readout, counter-screen; cell reporter, cycloheximide protein synthesis inhibition counterscreen; 300,000 tested, 12% active; max response, %; in the data active = max response mostly above about 13%, no sharp cut-off; inactive = mostly below about 14%; note: read at 38.3 µM for the half of the compounds with a filed dose
# Pf growth 48h: inhibits P. falciparum growth in the first generation, 48 h; P. falciparum luciferase growth in erythrocytes, 48 h; Potency, µM (doses to about 28.7 µM), usual class: inhibitors; 310,000 tested, 5.9% active
#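 In quantitative HTS format, infected erythrocytes bearing luciferase-reporter parasites were treated for a single generation at 37 C. Luminescence after adding detection reagent served as the growth measure.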
# Pf growth 96h: inhibits malaria parasite growth, 96 h; P. falciparum luciferase reporter growth, 96 h; Potency, µM (top dose mostly 28.7 µM), hits mostly inhibitors; 320,000 tested, 6.9% active; AID 504834
#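 Two-generation exposure (96 h) targets delayed-death phenotype. Reporter parasites carrying integrated firefly luciferase, in red cells at 2% hematocrit and 0.05% parasitemia final, kept at 37 C, 5% CO2; luminescence loss indicates inhibition.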
# Shiga toxin inh: blocks Shiga toxin action in Vero cells; inhibition, % at 38.7 µM; 290,000 tested, 9.2% active; Vero cells, Shiga toxin protein synthesis inhibition reporter; in the data active = inhibition mostly above about 28%, no sharp cut-off; inactive = mostly below about 43%
# LmPK inhibitor: LmPK (Leishmania mexicana) enzyme inhibition | Q27686 | purified LmPK, Kinase-Glo ATP luminescence, 1 h | Potency, µM (top dose mostly 57.5 µM), hits mostly inhibitors | 290,000 tested, 0.37% active | AID 1721
# Target sequence (Q27686 whole entry, looked up): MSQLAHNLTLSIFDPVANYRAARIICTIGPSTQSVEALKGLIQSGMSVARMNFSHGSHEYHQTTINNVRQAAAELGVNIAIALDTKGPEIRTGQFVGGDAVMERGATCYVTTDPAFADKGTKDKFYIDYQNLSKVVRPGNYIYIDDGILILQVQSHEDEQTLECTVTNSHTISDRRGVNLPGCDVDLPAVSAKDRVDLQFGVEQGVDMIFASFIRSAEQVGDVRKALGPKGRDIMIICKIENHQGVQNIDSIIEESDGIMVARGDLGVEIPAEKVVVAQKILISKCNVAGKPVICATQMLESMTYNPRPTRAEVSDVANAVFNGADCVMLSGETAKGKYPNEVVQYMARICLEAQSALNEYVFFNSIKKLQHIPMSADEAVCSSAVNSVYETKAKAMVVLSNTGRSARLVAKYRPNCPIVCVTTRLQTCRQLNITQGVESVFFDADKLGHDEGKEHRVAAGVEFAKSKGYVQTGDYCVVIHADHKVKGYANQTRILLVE
#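 qHTS format; LmPK 0.1 nM; substrates PEP 0.5 mM and ADP 0.1 mM. One-hour room-temperature incubation, then coupled luciferase luminescence; 0.5 nM enzyme wells mark activation.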
# Hits are given with their value; – = inactive; ? = inconclusive; · = no result given; [ ] = dose if it differs, or a comment. Unless noted, calls come from the whole dose curve; as a rule, active = well fitted inhibition curve with a large enough effect; inconclusive = small, poorly fitted or top-dose-only effect, or another doubt; inactive = no such curve, though single readings can be large or run the other way.
SMILES,CHX counter,Pf growth 48h,Pf growth 96h,Shiga toxin inh,LmPK inhibitor
COc1cc(NC(=S)NN2CCN(C)CC2)cc(OC)c1,–,–,–,–,–
CCCOC(=O)c1ccc(NC(=O)COC)cc1,–,·,–,49.8,–
COc1cc2[nH]c3c(Cl)ncnc3c2cc1OC,–,?,?,–,–
CCOc1ccc(C(=O)N/N=C/c2cccc3cccnc23)cc1,34.6,?,–,–,–
CCCCNC(=O)CSc1nc(Cc2ccccc2)nc2ccccc12,–,–,–,–,–
COc1ccc(Cl)cc1NC(=O)C(C)N1CCN(C/C=C/c2ccccc2)CC1 (centres undefined),–,·,11.7µM,–,–
CC(C)(C)NC(=O)CN(C(=O)CN1C(=O)C(=O)c2ccccc21)C(C)(C)C,–,–,13.1µM,–,–
O=C(NCCCN1CCOCC1)c1ccc2c(c1)N(Cc1c(F)cccc1Cl)C(=O)CS2,–,–,?,–,–
CCCCN(CCCNC(=O)C1CCN(C(=O)c2cc3sccc3n2C)CC1)Cc1ccccc1,–,5.2µM,–,–,–
Cc1ccc(CSCCNS(C)(=O)=O)cc1,–,–,·,–,–
CC1(C)Cc2c(sc(NC(=O)c3ccc(C(=O)c4ccccc4)cc3)c2C#N)C(C)(C)N1,–,–,?,–,–
Cc1ccc(S(=O)(=O)Nc2ccccc2F)cc1C(=O)NNC(=O)c1ccccc1O,·,–,–,·,·
Cn1c(=O)n(CCOc2ccc(Cl)cc2Cl)c2ccccc21,–,·,–,–,–
Clc1ccc(OCCn2cnc(Cl)c2Cl)cc1,–,?,?,–,–
Cc1ccccc1N/C=C/C(=C(C#N)C#N)N(C)C,–,–,–,–,–
CCOC(=O)C(O)(c1ccc(NC(=O)c2ccc(Cl)c(Cl)c2)cc1)C(F)(F)F (centres undefined),–,9.3µM,?,–,–
CCOC(=O)c1ccc(N2C(=O)CC(N3CCN(Cc4ccccc4)CC3)C2=O)cc1 (centres undefined),–,–,·,–,–
COc1ccccc1C(=O)C1CCCN(C(=O)CN2CCCCC2=O)C1 (centres undefined),19,–,?,–,–
COc1ccc(Cn2c(N)c(C(=O)NCc3ccco3)c3nc4ccccc4nc32)cc1OC,–,?,3.7µM,–,–
COc1ccc(CC(=O)OCC(=O)Nc2ccc3c(c2)OCO3)cc1OC,–,–,?,–,–
Cc1c(C)c2ccc(OCC(=O)N3CCN(C(=O)C4COc5ccccc5O4)CC3)cc2oc1=O (centres undefined),–,–,?,–,–
COC(=O)Cn1c(CCC(=O)O)ccc1-c1ccccc1,–,·,8.3µM,–,–
Cc1nc2ccccc2c2oc(C(=O)N3CCC(C)CC3)cc12,20,–,–,60,–
Cc1ccc(NC(=O)Cn2c(=O)c3cccn3c3ccccc32)c(Cl)c1,–,–,–,–,–
Cc1sc2ncnc(N3CCC(C(=O)NNC(=O)COc4ccccc4Cl)CC3)c2c1C,·,12µM,?,·,·
SMILES,CHX counter,Pf growth 48h,Pf growth 96h,Shiga toxin inh,LmPK inhibitor
Cc1ccc(C)c(OCC(=O)N/N=C/c2c(C)nn(-c3ccccc3)c2Cl)c1C,–,–,–,–,–
Cn1c(SCc2ccc(C#N)cc2)nnc1-c1ccncc1,–,–,–,–,–
CN(c1ccccc1)S(=O)(=O)c1ccc(C(=O)NCc2ccccn2)cc1,–,–,–,–,–
CCc1ccc2[nH]c(=O)c(CN(CC3CCCO3)C(=S)NCc3ccco3)cc2c1 (centres undefined),22,?,?,–,–
O=C(COc1ccc(F)cc1)Nc1ccc2c(c1)OCCO2,43.8,–,–,69.9,–
CC(=O)c1ccc(OCCOc2ccc(C#N)cc2)cc1,–,–,–,–,–
Cc1ccccc1OCC(=O)Nc1sc(C(=O)Nc2cccc(C)c2C)c(C)c1C#N,–,–,–,–,–
Nc1c(C(=O)NCc2ccco2)c2nc3ccccc3nc2n1CCN1CCCCC1,–,?,9.28µM,–,–
CC(=O)Nc1ccc(NC(=O)c2c(C)nn(Cc3ccccc3)c2Cl)cc1,–,–,–,–,–
COc1ccc(C(=O)C2CCCN(Cc3ccc(C)s3)C2)c(OC)c1 (centres undefined),–,–,–,–,–
COc1ccc(C(=O)OCCCN(C)C)cc1OC,45,–,–,–,–
COc1ccc(-n2nc(C(=O)NCC(=O)NCCN(C)C)c3ccccc3c2=O)c(OC)c1,–,–,–,–,–
Cc1ccc2oc(C(=O)NCCC3CCCCO3)c(C)c2c1 (centres undefined),26,–,?,63,–
CCS(=O)(=O)NCc1csc(-c2ccccc2)n1,14.8,–,–,–,–
COc1ccc(SC[C@H](Cc2ccccc2)N2CC[C@@H](NC(=O)OCc3ccccc3)CCC2=O)cc1,·,7.38µM,?,·,·
Cc1cc(C)c(C#N)c(SCc2cn3ccccc3n2)n1,15,–,?,–,–
Cc1ccc(NC(=O)/C=C\C(=O)NCC(=O)O)cc1,–,–,–,–,–
O=c1c2oc3ccccc3c2ncn1Cc1ccccc1F,30,?,?,–,–
CC(C)CC(=O)NC(c1cccs1)c1ccc2cccnc2c1O (centres undefined),–,?,–,–,–
Cn1c(SCc2ccc(C(=O)Nc3nccs3)cc2)nnc1-c1ccccc1,–,2.3µM,·,–,–
Cc1ccccc1NC(=O)CSc1nn2c(=O)c(C)nnc2s1,–,?,?,–,–
Cc1ccc(OCC(O)CNC2CCCC2)cc1C (centres undefined),–,?,–,·,–
OC1(C(F)(F)F)CC(c2ccc3ccccc3c2)=NO1 (centres undefined),38,–,–,48,–
CNC(=O)COC(=O)c1ccc(-c2nc3ccccc3s2)s1,29.1,·,–,53.0,14.1µM
CCCCNS(=O)(=O)c1ccc(NC(=O)C(Sc2ccccc2)c2ccccc2)cc1 (centres undefined),–,10µM,?,–,–
SMILES,CHX counter,Pf growth 48h,Pf growth 96h,Shiga toxin inh,LmPK inhibitor
CC(=O)Nc1ccc(-n2c(C)ccc2-c2ccccc2)cc1,–,–[0.00184 µM],?,–,–
C/C(=N\NC(=O)c1c(Cl)cnn1C)c1cccc(NC(=O)COc2ccccc2)c1,16.4,–,–,–,–
Cc1ccc(C)c(S(=O)(=O)N2CCN(C(=O)CSC(=S)N3CCCC3)CC2)c1,·,–,?,·,·
Cc1ccccc1OCc1n[nH]c(=S)n1-c1cccc(Cl)c1,–,?,?,–,–
CCOC(=O)C1CCN(C(=O)c2ccco2)CC1,–,–,–[5.75 µM],–,–
CC(C)N1C(=O)CN(C2CCCCCC2)C(=O)C1c1ccccc1F (centres undefined),60,?,?,187,–
COc1cc(OC)c(-c2nc3cnccc3n2C)cc1OC,–,–,–,–,–
COc1ccc(Nc2cc(C(=O)NC3CCCC3)c3ccccc3n2)c(OC)c1,–,–,?,–,–

# Screening data deposited in PubChem by National Center for Advancing Translational Sciences (NCATS).
